Here are results for 24 compounds from PubChem BioAssay (NCATS).

A number with no mark means an inactive call. The rule behind the calls is not given here.
Potency is the fitted concentration of half-maximal effect.

This assay relates to HIV-1 nucleocapsid protein NCp7 (binding to TG oligonucleotide). Description: HIV Nucleocapsid (AID 346).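 Note: potency is for inhibitors that block NC binding and lower polarization.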 The following applies: HIV-1 NC / fluorescein-TGTGTGTG probe, fluorescence polarization. The essentials: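 HIV-1 NC (100 nM) binding to fluorescein-labelled ssDNA TG4xF (10 nM) in Hepes pH 7.5, 250mM NaCl, 1uM ZnCl2, TCEP and 2-mercaptoethanol; compounds pin-transferred, 1 hr room temperature, fluorescence polarization read on CCD imager.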
A general note: In fluorescence polarisation assays a small probe gives low polarisation when free and higher when bound to something large.
Turning to `COc1ccc(C(=O)N2CCC3(CC2)CCN(c2ncccn2)CC3)cc1`, the Potency was over 20 µM.
As to `CC(=O)N1CCC2(CCCN(c3cccc(-c4ccccc4)c3)C2)CC1`, the Potency was over 20 µM.
To `N#CCCn1c(=O)cnc2cnc(OCc3ccccc3)nc21` belongs over 20 µM; to `CN1CCN(c2ncc3nc(-c4cc(F)cc(F)c4)c(=O)n(CCc4ccccc4)c3n2)CC1`, over 20 µM; to `COC(=O)N1CCC2(CCN(Cc3ccccc3OC)CC2)CC1`, over 20 µM.
Take `FC(F)(F)c1ccccc1-c1ccc2ncnc(NCc3cccnc3)c2c1`: the Potency is over 20 µM.
To `CN(C)Cc1ccccc1-c1nc(NC2CC2)c2ccccc2n1` belongs over 20 µM.
As to `COC(=O)N1CCC2(CC1)CN(c1ccccn1)C2`, the Potency was over 20 µM.
With `COC(=O)N1CCC2(CCCN(c3ccccn3)C2)CC1` the figure was over 20 µM.
To `Cn1cccc1C(=O)N1CCC2(CC1)CCN(c1ccc(-c3ccccc3)cc1)CC2` belongs over 20 µM.
Take `O=c1c(-c2cccc(F)c2)nc2cncnc2n1Cc1ccccc1Cl`: the Potency was over 20 µM.
On to `COCC(=O)N1CCC2(CCN(Cc3ccncc3)CC2)CC1`, for which the Potency is over 20 µM.
With `O=c1c(-c2ccccc2)nc2cnc(N3CCOCC3)nc2n1Cc1ccc(F)cc1`, the Potency was over 20 µM.
`O=C(c1cccc(F)c1)N1CCC2(CC1)CN(c1ncccn1)C2`: the Potency was over 20 µM.
As for `CN(C)C(=O)c1ccc(-c2nccc(NCc3cccs3)n2)cc1`, the Potency is over 20 µM.
Consider `CN(C)c1ncc2nc(-c3cccs3)c(=O)n(-c3ccccc3)c2n1`, for which the Potency is over 4 µM.
Take `CN1CCN(c2nc(-c3ccccc3C(F)(F)F)nc3ccccc23)CC1`: the Potency was over 20 µM.
As to `N#Cc1ccc(CN2CCC3(CC2)CCN(C(=O)c2ccncc2)CC3)cc1`, the Potency was over 20 µM.
Turning to `COc1ncc2nc(CCc3ccccc3)c(=O)n(C3CC3)c2n1`, the Potency was over 20 µM.
To `N#Cc1cccc(-c2nc(N3CCNCC3)c3ccccc3n2)c1` belongs over 20 µM; to `Cc1cnc(CNc2ncncc2-c2ccccc2C(F)(F)F)cn1`, over 20 µM.
Consider `Cc1cnc(CNc2ccnc(-c3cccc(C#N)c3)n2)cn1`, for which the Potency is over 20 µM.
For the compound `Cc1nc2cnc(N3CCNCC3)nc2n(Cc2cccs2)c1=O`, the Potency is over 4 µM.
To `CN1CCN(c2ncnc3ccc(-c4ccccc4Cl)cc23)CC1` belongs over 20 µM.
